PubChem BioAssay AID602282 (Johns Hopkins Ion Channel Center, 2012)
In all, about 1,100 compounds went through this assay and about 1,000 (91%) were called active.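 Rule for the calls: active = inhibition above 3 SD of the buffer control wells (cut at about 41% in these data); inactive = the rest.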 The set was probably picked from earlier hits. Only a sample is shown.

Experiment: inhibition of M3R-evoked calcium signal on retest – cell-based, HEK293 M3R/RGS4 inducible, calcium flux, duplicate, RGS4 activator project, confirmation (AID 602282);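 note: signal is the integrated peak-minus-minimum Fluo4 fluorescence over baseline ratio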
Conditions: carbachol calcium flux Fluo4, at 10 µM, active compounds read high
In the case of `C=CC12CN(C)[C@@H]3C4CO[C@H](C[C@H]41)[C@]1(C(=O)Nc4ccccc41)[C@@H]32` (some centres not stated), the inhibition is reported as 84% (active). For `CC(C)Oc1cccc(C(=O)C2CCCN(C3CCOCC3)C2)c1` (configuration not stated), the inhibition was 42.5% (active).
